Several values for one entry are separate records, joined by “and”; a condition that tells them apart may be missing. Equal values may be shown once. The source holds several records for some structures; these can differ, active in one and inactive in another. Activity calls are given as the source filed them. Unless noted, how the calls were made is not given here.
Legend:
[1] = galactose survival enhancers in mitochondrial complex I cybrids – cell-based, galactose medium, ATP luminescence, primary screen (AID 1645843;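 active means z-score of at least 1.8 in each of two replicates, scored against plate mean and spread of sample wells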;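 further: positive z means more ATP and so rescue of galactose-driven cybrid death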); settings: complex I mutant cybrid cells, 72 h, stronger effect = higher value
[2] = test system: Hepatitis C virus NS3 helicase; assay: blockers of NS3h binding to ssDNA – biochemical, fluorescence polarization, LOPAC1280 library, primary screen (AID 687035; in the data active means inhibition above about 37%); settings: Purified HCV NS3 helicase, Cy5-dT15 ssDNA binding fluorescence polarization; stronger effect = higher value; concentration not given here
[3] = compounds altering Cy5-DNA-NS3h complex signal – biochemical, LOPAC1280, artefact control for HCV NS3 helicase inhibitor project (AID 687037); settings: Cy5-DNA-NS3h complex fluorescence interference counterscreen
[4] = blockers of cellular phospholipid synthesis – cell-based, LOPAC library, screen 4, primary screen (AID 1347384); settings: animal cells, phospholipid biosynthesis inhibition screen; at 10 µM
[5] = compounds altering viability of human ES cells (AID 493140); settings: human embryonic stem cell survival screen; stronger effect = higher value;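 further: cells exposed to compounds for four days before counting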
[6] = growth inhibition, single agents and combos, LFS_MB_1R, cell-based, cisplatin or BGB combos, synergistic combos for chromothripsis tumors (AID 1671452; in the data active means inhibition above about 80%;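 further: cells exposed for 96 hours before readout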); settings: LFS_MB_1R medulloblastoma cells, stronger effect = higher value
[7] = growth inhibition, single agents and combos, CRL2098, cell-based, BGB or cisplatin IC20 combos, synergistic combos for chromothripsis tumors (AID 1671454; in the data active means inhibition above about 80%;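 further: cells exposed for 96 h before readout; 0% = vehicle DMSO and 100% = killing by high DMSO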); settings: CRL2098 osteosarcoma cells, drug combinations, stronger effect = higher value
[8] = growth inhibition, single agents and combos, HD-MB03, cell-based, BGB or cisplatin IC20 combos, synergistic combos for chromothripsis tumors (AID 1671455; in the data active means inhibition above about 83%;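 further: 0% = vehicle DMSO and 100% = high DMSO as cytotoxic control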); settings: HD-MB03 medulloblastoma cells, stronger effect = higher value
[9] = growth inhibition, single agents and combos, UWB1.289, cell-based, BGB or cisplatin combos, synergistic combos for chromothripsis tumors (AID 1671456; in the data active means inhibition above about 80%;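 further: cells exposed to compound for four days; 0% = vehicle DMSO and 100% = killing by high DMSO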); settings: UWB1.289 ovarian carcinoma cells, stronger effect = higher value
[10] = growth inhibition, single agents and combos, LFS_MB_2R, cell-based, cisplatin combos, synergistic combos for chromothripsis tumors (AID 1671457; in the data active means inhibition above about 80%;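 further: cells exposed to compound for four days before readout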); settings: LFS_MB_2R medulloblastoma cells, stronger effect = higher value
[11] = UWB1.289_BRCA1 ovarian cancer growth, cell-based, BGB or cisplatin combinations (AID 1671459; in the data active means inhibition above about 80%); settings: UWB1.289 BRCA1 ovarian carcinoma, drug combinations, stronger effect = higher value
[12] = drug combination toxicity in non-malignant astrocytes – cell-based, BGB or cisplatin IC20 combos, cytotoxicity control for chromothriptic childhood tumor combination screen (AID 1671460; in the data active means inhibition above about 80%;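 further: cells exposed to compounds for 96 hours before viability readout; 0% = vehicle and 100% = killing control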); settings: Human astrocytes, viability inhibition, drug combinations, at 0.5 µM, stronger effect = higher value
[13] = CRL1545 cell growth, single agent and combined, cisplatin and BGB IC20 combos (AID 1671464; in the data active means inhibition above about 80%;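 further: cells exposed to compound for 96 hours before readout; 0% = vehicle DMSO and 100% = high DMSO killing control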); settings: CRL1545 osteosarcoma cells, stronger effect = higher value
[14] = liver-stage malaria parasite load reduction – cell-based, known kinase inhibitor set, luminescence, hepatoma host viability (AID 624392); settings: Plasmodium liver stage in hepatoma cells, luciferase luminescence, concentration not given here; liver cell % of control: measured here: host liver cell viability; parasite % of control: stronger effect = lower value;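 further: infected cells incubated roughly two days before readout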
[15] = chitosan synthesis blockers in C. neoformans – flow cytometry, Cibacron Brilliant Red staining (AID 1347148); settings: Cryptococcus neoformans chitosan, stronger effect = lower value; at 10 µM unless noted;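 further: compound exposure lasted three days at 37 degrees C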
[16] = altered dexamethasone sensitivity, NF-kB reporter, cell-based, luciferase, IL-1B stimulus (AID 624486); settings: IL-1B + dexamethasone, luminescence; percent of negative control (+Dex): actives lie on both sides, concentration not given here; z-score: measured here: IL-1B alone, no Dex;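 on percent of negative control (+Dex): 100% = mean signal of vehicle control wells on the plate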
[17] = C. elegans survival during P. aeruginosa infection – whole organism (AID 651566);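 further: tested at 14 µM; sign flipped so higher z means a lower ratio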; settings: C. elegans killed by P. aeruginosa, survival ratio
[18] = pro-inflammatory signaling induction in mouse macrophages – cell-based, murine, luminescence (AID 652131); settings: murine macrophage pro-inflammatory reporter, stronger effect = higher value
[19] = target: NAD(+) hydrolase SARM1 (Homo sapiens) (UniProt Q6SZW1); assay: blocking NAD cleavage by SARM1 SAM-TIR – cell lysate, NAD-Glo luminescence (AID 1508614;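 active means compound whose remaining NAD level is above about 45 nM, limit read from the data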); settings: SAM-TIR HEK293T lysate NADase, at 1 µM, stronger effect = higher value
[20] = measured here: combination with cisplatin, at 0.5 µM
[21] = measured here: combination with cisplatin, at 5 µM

Sequence of NAD(+) hydrolase SARM1 (Homo sapiens) (Q6SZW1 whole entry, looked up): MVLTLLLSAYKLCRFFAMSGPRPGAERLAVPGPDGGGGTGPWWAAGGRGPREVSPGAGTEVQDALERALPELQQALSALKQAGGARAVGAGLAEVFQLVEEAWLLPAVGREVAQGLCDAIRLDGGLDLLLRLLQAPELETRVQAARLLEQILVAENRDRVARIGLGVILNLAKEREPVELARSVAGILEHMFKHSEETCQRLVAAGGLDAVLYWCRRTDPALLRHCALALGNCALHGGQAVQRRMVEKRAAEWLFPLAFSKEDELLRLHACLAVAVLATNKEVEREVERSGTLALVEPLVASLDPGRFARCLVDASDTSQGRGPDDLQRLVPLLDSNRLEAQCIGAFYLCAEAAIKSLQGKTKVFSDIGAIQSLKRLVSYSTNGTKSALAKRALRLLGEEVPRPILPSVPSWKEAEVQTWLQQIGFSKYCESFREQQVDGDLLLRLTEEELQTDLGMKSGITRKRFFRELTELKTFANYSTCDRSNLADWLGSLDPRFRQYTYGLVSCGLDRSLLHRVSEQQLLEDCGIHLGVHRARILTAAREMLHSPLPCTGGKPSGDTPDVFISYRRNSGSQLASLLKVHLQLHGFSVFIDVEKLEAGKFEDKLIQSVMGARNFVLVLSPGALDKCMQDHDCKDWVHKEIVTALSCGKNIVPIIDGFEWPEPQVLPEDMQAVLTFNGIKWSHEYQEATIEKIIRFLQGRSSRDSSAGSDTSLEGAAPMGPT

C=CC[N+]1([C@H]2C[C@H]3[C@@H]4CC[C@H]5C[C@H](O)[C@@H](N6CCOCC6)C[C@]5(C)[C@H]4CC[C@]3(C)[C@H]2OC(C)=O)CCCC1
z-score [1]: 0.25 (inactive)

CS(=O)(=O)c1ccc(C(=O)Nc2ccc(Cl)c(-c3ccccn3)c2)c(Cl)c1
z-score [1]: 0.355 (inactive)

CN1CC(=O)NC1=NC(=O)Nc1cccc(Cl)c1
inhibition [2]: -2% (inactive)
fluorescence ratio (interference) [3]: 1 (inactive)
outcome [4]: inactive

CN(C(Cc1ccc(OS(=O)(=O)c2cccc3cnccc23)cc1)C(=O)N1CCN(c2ccccc2)CC1)S(=O)(=O)c1cccc2cnccc12 (stereo not drawn)
survival [5]: 94.6 (inactive)

Nc1ccccc1NC(=O)c1ccc(CNc2nccc(-c3cccnc3)n2)cc1
inhibition ([6]; at 0.5 µM): 42.2% (inactive)
inhibition ([6]; measured here: combination with BGB IC40, at 0.05 µM): -27.8%
inhibition [6, 20]: 50.9%
inhibition [6, 21]: 96.3%
inhibition ([7]; at 0.5 µM): -11.6% (inactive)
inhibition ([7]; measured here: combination with BGB at IC20, at 0.5 µM): -25.1%
inhibition ([7]; measured here: combination with cisplatin at IC20, at 0.5 µM): 19.9%
inhibition ([8]; at 0.5 µM): 40.8% (inactive)
inhibition ([8]; measured here: combo with BGB at IC20, at 0.5 µM): 31.4%
inhibition ([8]; measured here: combo with cisplatin at IC20, at 0.5 µM): 76.7%
inhibition ([9]; at 0.5 µM): 27.8% (inactive)
inhibition ([9]; measured here: inhibition with BGB combination, at 0.05 µM): -18.3%
inhibition ([9]; measured here: inhibition with cisplatin combination, at 0.05 µM): -16.7%
inhibition ([10]; at 0.5 µM): 36.6% (inactive)
inhibition [10, 20]: 45.3%
inhibition [10, 21]: 98.8%
inhibition ([11]; BGB combination, concentration series, at 5 µM): 114%
inhibition ([11]; at 0.5 µM): 29.1% (inactive)
inhibition ([11]; cisplatin combination, concentration series, at 5 µM): 120%
inhibition [12]: 24.5% (inactive)
inhibition ([12]; measured here: combo with BGB IC20): 21.7%
inhibition ([12]; measured here: combo with cisplatin IC20): 17.1%
inhibition ([13]; at 0.5 µM): 66.9% (inactive)
inhibition ([13]; measured here: with BGB IC20 combination, at 0.5 µM): 49.6%
inhibition ([13]; measured here: with cisplatin IC20 combination, at 0.5 µM): 75.1%
inhibition ([13]; single agent, at 0.05 µM): 31.7%
inhibition ([13]; single agent, at 5 µM): 90.8%

CN(C)c1ccccc1CN1CCCN(Cc2ccccc2N(C)C)C1c1ccncc1
outcome [4]: inactive

CCN(CCO)CCCOc1ccc2c(Nc3cc(CC(=O)Nc4cccc(F)c4)[nH]n3)ncnc2c1
parasite % of control [14]: 144% (inactive) and 137% (inactive) and 97.1% (inactive)

COc1ccc2c(c1)CC[C@@H]1[C@@H]2CC[C@]2(C)[C@@H](NCCCCCCN3C(=O)C=CC3=O)CC[C@@H]12
fold fluorescence [15]: 12.8 [at 107.6 µM] (inactive)

Nc1nc(Nc2ccc(S(N)(=O)=O)cc2)nn1C(=O)c1c(F)cccc1F
liver cell % of control [14]: 60.7% and 62.5% and 90.9%
parasite % of control [14]: 8.09% (inactive) and 28.9% (inactive) and 97.5% (inactive)

N#CCNC(=O)c1ccc(-c2ccnc(Nc3ccc(N4CCOCC4)cc3)n2)cc1
liver cell % of control [14]: 71.7% and 64% and 76%
parasite % of control [14]: 0.479% (inactive) and 0.449% (inactive) and 0.525% (active)

N#Cc1c(NC(=O)c2cccc3ccccc23)sc2c1CCCC2
liver cell % of control [14]: 69%
parasite % of control [14]: 217% (inactive)
percent of negative control (+Dex) [16]: 130% (inactive)
z-score [16]: 1.48
z-score [17]: -1.07 (inactive)
z-score [18]: -1.04 (inactive)

C[C@H]1[C@H](O)O[C@@H]2O[C@@]3(C)CC[C@H]4[C@H](C)CC[C@@H]1[C@@]24OO3
remaining NAD [19]: 10 nM (inactive)

Clc1ccc(COC(Cn2ccnc2)c2ccc(Cl)cc2Cl)c(Cl)c1 (stereo not drawn)
survival [5]: 33.8 (inactive)

Source: PubChem BioAssay
